Measurements: PubChem BioAssay
Active and inactive are the calls of the source.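 Rule for the calls, unless noted: active = inhibition at or above 50% at 10 µM; inactive = inhibition below 50%.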

Columns and labels:
[1] = inhibitors of TNFa-induced NFkB p65 translocation, primary screen, imaging, HUVEC, MLSMR starter and 10KST1 sets (AID 438;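 active = inhibition above 20% together with a positive visual image hit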;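 note: compound added about 3h40 before a 20 min TNFalpha stimulation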;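 for inhibition: signal is the nuclear over cytoplasmic p65 intensity ratio per well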); conditions: HUVEC TNFa-induced p65 nuclear translocation; cell count: measured here: nuclei count (cytotoxicity indicator), at 2.08 µM; inhibition: at 2 µM, stronger effect = higher value, 0% TNFa-plus-vehicle, 100% no-TNFa wells
[2] = inhibitors of mutant huntingtin aggregation, primary screen, imaging, exon1htt(103Q)mCFP cells, high-content imaging (AID 483;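 active = visual image review flags a hit and inhibition of aggregation exceeds 20%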;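 note: compound exposure lasted 3 days before fixation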;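 for nuclei count: percent of the per-plate median nuclei count of sample wells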); conditions: exon1htt(103Q)mCFP cell line, aggregate imaging, at 2 µM; inhibition of aggregation: stronger effect = higher value; nuclei count: measured here: cell count, toxicity
[3] = inhibitors of E-selectin induction by TNFa, primary screen, imaging, HUVEC, immunofluorescence, MLSMR starter and 10KST1 sets (AID 487;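 active = visually confirmed hit in the image check and inhibition above 20%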;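 for inhibition: signal is fraction of cell area covered by stained E-selectin grains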;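 for nuclei count: 100% = median nuclei count of all wells on the same plate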); conditions: HUVEC TNFalpha-induced E-selectin immunofluorescence imaging, at 2 µM; inhibition: stronger effect = higher value; nuclei count: measured here: cell number, toxicity
[4] = biological target: Voltage-gated potassium channel subunit beta-2 (Rattus norvegicus) (UniProt P62483); test: KvBeta enzyme negative modulators, primary screen, biochemical, NADPH fluorescence (AID 622;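 active = fluorescence slope higher than the sample average by over 3 SD, cut at about -0.22 in these data, passing the limit was not always enough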;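 note: slope of raw intensity against log time taken from 70 to 1610 s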); conditions: recombinant KvBeta, 4-cyanobenzaldehyde reduction, at 10 µM, stronger effect = higher value
Sequence of Voltage-gated potassium channel subunit beta-2 (Rattus norvegicus) (P62483 whole entry, looked up): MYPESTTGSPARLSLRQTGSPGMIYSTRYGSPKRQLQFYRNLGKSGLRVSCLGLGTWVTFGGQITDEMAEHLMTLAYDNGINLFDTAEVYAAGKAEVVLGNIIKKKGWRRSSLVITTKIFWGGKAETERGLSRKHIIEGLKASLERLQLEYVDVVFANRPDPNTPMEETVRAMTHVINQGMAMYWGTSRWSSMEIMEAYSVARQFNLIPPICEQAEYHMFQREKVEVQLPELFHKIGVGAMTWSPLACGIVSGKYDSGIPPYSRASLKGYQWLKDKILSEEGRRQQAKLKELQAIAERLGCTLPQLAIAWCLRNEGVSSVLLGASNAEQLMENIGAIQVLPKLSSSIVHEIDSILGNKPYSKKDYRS

[5] = biological target: Voltage-gated potassium channel subunit beta-2 (Rattus norvegicus) (UniProt P62483); test: KvBeta positive modulators, primary screen, biochemical, NADPH fluorescence (AID 623;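 active = NADPH fluorescence slope more negative than the mean of all samples by about 3 SD, 99.7% confidence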;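 note: fluorescence intensity change per second fitted from 20 to 320 s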); conditions: Recombinant KvBeta, NADPH fluorescence decrease slope, 10 min; at 10 µM; stronger effect = lower value
[6] = biological target: Alpha-2C adrenergic receptor (Homo sapiens) (UniProt P18825); test: modulators of alpha2C/GIRK thallium flux, primary screen, cell-based, HEK293 alpha2C/GIRK1/2 (AID 624;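 active = fluorescence slope after compound addition differing from the mean of all screened samples at 99.7% confidence, in either direction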;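 note: slope of fluorescence ratio to pre-addition baseline per second over 15 to 24 s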); conditions: thallium flux BTC fluorescence, at 10 µM, actives lie on both sides
Sequence of Alpha-2C adrenergic receptor (Homo sapiens) (P18825 whole entry, looked up): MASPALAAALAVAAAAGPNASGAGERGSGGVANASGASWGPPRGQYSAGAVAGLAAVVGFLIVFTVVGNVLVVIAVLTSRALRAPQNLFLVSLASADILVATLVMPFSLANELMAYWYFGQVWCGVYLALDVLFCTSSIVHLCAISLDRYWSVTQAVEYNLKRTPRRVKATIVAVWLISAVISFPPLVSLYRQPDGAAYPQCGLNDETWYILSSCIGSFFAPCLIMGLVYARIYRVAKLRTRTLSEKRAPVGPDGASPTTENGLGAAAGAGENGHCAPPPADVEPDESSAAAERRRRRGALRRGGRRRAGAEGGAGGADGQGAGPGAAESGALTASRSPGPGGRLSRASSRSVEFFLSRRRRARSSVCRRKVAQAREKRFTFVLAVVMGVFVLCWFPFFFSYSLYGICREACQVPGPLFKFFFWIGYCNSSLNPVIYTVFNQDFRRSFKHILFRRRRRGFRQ

[7] = inhibitors of Sendai virus-induced IRF3 signaling, primary screen, TLR/RLR signaling modifier project, cell-based, Sendai virus stimulus, luciferase, 10K MLSCN set (AID 602276); conditions: HEK293 RL24 IRF3 luciferase reporter, at 10 µM, stronger effect = higher value;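 note: firefly luciferase from ISG56 promoter only with Renilla not read in this screen; 0% = Sendai virus plus DMSO and 100% = medium plus DMSO without virus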
[8] = inhibitors of poly I:C-induced TLR3 signaling, primary screen, cell-based, poly I:C stimulus, luciferase, 10K MLSCN set (AID 602277;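 active = inhibition of the reporter signal at or above 50%; inactive = inhibition below 50%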); conditions: HEK293-TLR3 RL24 IRF3 luciferase reporter, at 10 µM, stronger effect = higher value

Compound | cell count [1] | inhibition [1] | inhibition of aggregation [2] | nuclei count [2] [%] | inhibition [3] | nuclei count [3] [%] | fluorescence slope [4] | NADPH fluorescence slope [5] | slope [6] | inhibition [7] | inhibition [8]
CCn1cc(S(=O)(=O)CC(=O)Nc2ccc(OC)cc2)c2ccccc21 | 624 | -2.4% (inactive) | 7% (inactive) | 82.1 | -16.8% (inactive) | 115 | -0.528 (inactive) | -4.7e-05 (inactive) | 0.00751 (inactive) | 7.03% (inactive) | 16.6% (inactive)
S=c1[nH]nc(Cc2ccccc2)n1-c1ccccc1 | 664 | -5.5% (inactive) | -9.4% (inactive) | 111 | 14.9% (inactive) | 106 | -0.367 (inactive) | -3.9e-05 (inactive) | 0.00525 (inactive) | 9.34% (inactive) | 20.2% (inactive)
CCC(=O)N1CCc2cc(S(=O)(=O)CCC(=O)Nc3ccc(F)c(F)c3)ccc21 | 571 | 5.2% (inactive) | 6.1% (inactive) | 96 | -68.8% (inactive) | 111 | -0.423 (inactive) | -1.2e-05 (inactive) | 0.00293 (inactive) | -11.6% (inactive) | -3.44% (inactive)
CCOC(=O)N1CCC(Nc2ncnc3c2cnn3-c2ccc(C)cc2C)CC1 | 684 | -0.8% (inactive) | 6.9% (inactive) | 92.6 | -36.3% (inactive) | 124 | -0.529 (inactive) | -4.5e-05 (inactive) | 0.00533 (inactive) | 3.02% (inactive) | -54.1% (inactive)
O=C(NC1CCCCC1)n1c(=O)oc2ccc(Cl)cc21 | 666 | 13.9% (inactive) | -4.2% (inactive) | 103 | 23.4% (inactive) | 107 | -0.622 (inactive) | -3.6e-05 (inactive) | 0.00609 (inactive) | -1.88% (inactive) | -13.8% (inactive)
CCc1nn2c(=O)cc(CSc3nc4sc5c(c4c(=O)n3C)CCCC5)nc2s1 | 536 | -14.1% (inactive) | -13.9% (inactive) | 118 | 38% (inactive) | 65.2 | -0.598 (inactive) | 4.1e-05 (inactive) | 0.00602 (inactive) | -3.07% (inactive) | -3.25% (inactive)
c1cc2c(cc1Nc1nc(-c3ccc4c(c3)OCO4)cs1)OCCO2 | 351 | 0.4% (inactive) | 10% (inactive) | 104 | -36.9% (inactive) | 118 | -0.188 (inactive) | -2.8e-06 (inactive) | 0.00387 (inactive) | -63.5% (inactive) | -126% (inactive)
CC1CCN(C(=O)CSCC(=O)Nc2nc(-c3cccs3)cs2)CC1 | 734 | -3.4% (inactive) | 17.8% (inactive) | 94.3 | -38.7% (inactive) | 114 | -0.495 (inactive) | -1.9e-05 (inactive) | 0.00893 (inactive) | 4.81% (inactive) | -0.513% (inactive)
CC(C)OC(=O)CSc1nnc(-c2ccc(C(C)(C)C)cc2)n1N | 396 | -2.3% (inactive) | 4.2% (inactive) | 80.6 | -158% (inactive) | 210 | -0.469 (inactive) | -3.9e-05 (inactive) | 0.00343 (inactive) | 1.32% (inactive) | 14% (inactive)
NC(=O)COC(=O)CNC(=O)c1ccc(Cl)cc1 | 450 | 11.7% (inactive) | 4.1% (inactive) | 106 | 20.5% (inactive) | 111 | -0.521 (inactive) | -1.3e-05 (inactive) | 0.00666 (inactive) | 18.5% (inactive) | 17.3% (inactive)
CSCCC(NS(=O)(=O)c1ccc2c(c1)oc(=O)n2C)C(=O)NC1CCCCC1 (stereo unspecified) | 627 | -6% (inactive) | 7.8% (inactive) | 93 | -35.6% (inactive) | 106 | -0.584 (inactive) | -3.7e-05 (inactive) | 0.00669 (inactive) | 11.8% (inactive) | 25.6% (inactive)
CC(C)CN(C(=O)COC(=O)Cc1n[nH]c(=O)c2ccccc12)C1CCS(=O)(=O)C1 (stereo unspecified) | 399 | 1.7% (inactive) | 14.7% (inactive) | 96.8 | -65.6% (inactive) | 108 | -0.586 (inactive) | -1.4e-05 (inactive) | 0.00565 (inactive) | 12% (inactive) | 34.3% (inactive)
COc1cc2c(cc1OC)CN(C(=O)COc1ccc(C)c(C)c1)CC2 | 653 | -3% (inactive) | -11.6% (inactive) | 106 | 17.1% (inactive) | 106 | -0.456 (inactive) | 1.3e-05 (inactive) | 0.00534 (inactive) | 18.6% (inactive) | 20.9% (inactive)
COC(=O)c1ccc(NC(=O)C(C)N2C(=O)c3ccccc3C2=O)cc1 (stereo unspecified) | 593 | -1.8% (inactive) | -7.5% (inactive) | 103 | -39.9% (inactive) | 108 | -0.614 (inactive) | 5.9e-06 (inactive) | 0.0058 (inactive) | -2.42% (inactive) | 3.26% (inactive)
COCCn1nnnc1C(c1ccccc1OC)N1CCc2ccccc2C1 (stereo unspecified) | 511 | -3.6% (inactive) | 37.6% (inactive) | 105 | -89.6% (inactive) | 96.1 | -0.322 (inactive) | -5e-05 (inactive) | 0.00407 (inactive) | 16.5% (inactive) | 32.8% (inactive)
COC(=O)c1ccc(CSc2nnc(-c3ccncc3)o2)o1 | 612 | -2.2% (inactive) | -8% (inactive) | 139 | -31.9% (inactive) | 114 | -0.596 (inactive) | -3.4e-05 (inactive) | 0.00373 (inactive) | 12% (inactive) | 13.9% (inactive)
CC1CN(C(=O)CSc2nnc(-c3ccc(Cl)cc3)n2C)CC(C)O1 (stereo unspecified) | 345 | 1.1% (inactive) | -13.2% (inactive) | 91.5 | -122% (inactive) | 124 | -0.275 (inactive) | -3.8e-05 (inactive) | 0.00669 (inactive) | -5.39% (inactive) | -17.3% (inactive)
Cc1nc2sc(C(c3cccc(F)c3)N3CCCCC3)c(O)n2n1 (stereo unspecified) | 223 | -2.8% (inactive) | -5.5% (inactive) | 95.8 | -5.7% (inactive) | 120 | -0.538 (inactive) | 7.3e-06 (inactive) | 0.00555 (inactive) | 1.92% (inactive) | 19.2% (inactive)
COc1cccc(-c2cc(C(F)(F)F)nc(NCc3ccco3)n2)c1 | 449 | 1.7% (inactive) | 28.6% (inactive) | 97.3 | -25.2% (inactive) | 94.3 | -0.469 (inactive) | -5.6e-06 (inactive) | 0.00562 (inactive) | -7.28% (inactive) | 19.1% (inactive)
CCCCn1nnc(NC(=O)Cc2ccc(Cl)cc2)n1 | 618 | 7.7% (inactive) | 23.9% (inactive) | 91.6 | -66% (inactive) | 106 | -0.44 (inactive) | -6.8e-05 (inactive) | 0.00393 (inactive) | 1.51% (inactive) | 19.5% (inactive)
Cc1cccc(Cc2nnc(NC(=O)c3cccc(S(=O)(=O)N4CCOCC4)c3)s2)c1 | 424 | -5.5% (inactive) | -0.5% (inactive) | 106 | 0.9% (inactive) | 126 | -0.422 (inactive) | -7.5e-06 (inactive) | 0.00421 (inactive) | 14.3% (inactive) | 30.6% (inactive)
CC1=CCC2C(=O)N(c3nc(C)cc(C)n3)C(=O)C2C1 (stereo unspecified) | 332 | 4.2% (inactive) | 9% (inactive) | 85.6 | -124% (inactive) | 105 | -0.53 (inactive) | -7.2e-05 (inactive) | 0.00507 (inactive) | 12.7% (inactive) | 21.2% (inactive)
CCN(c1cccc(C(F)(F)F)c1)S(=O)(=O)c1ccc2c(c1)CCN2C(=O)C1CC1 | 495 | 2.7% (inactive) | 3.1% (inactive) | 97.3 | -51.5% (inactive) | 104 | -0.405 (inactive) | -4.7e-05 (inactive) | 0.00287 (inactive) | -11.8% (inactive) | -25.9% (inactive)
CC(C)CNc1oc(-c2ccc(F)cc2)nc1C#N | 696 | -2.9% (inactive) | -21% (inactive) | 108 | -41.9% (inactive) | 118 | -0.543 (inactive) | -5e-06 (inactive) | 0.00664 (inactive) | -4.19% (inactive) | 2.46% (inactive)
CCc1nnc(NC(=O)c2ccc(COc3ccccc3)o2)s1 | 736 | -49% (inactive) | -1.8% (inactive) | 101 | -18.9% (inactive) | 102 | -0.519 (inactive) | -2.5e-05 (inactive) | 0.00512 (inactive) | -7.49% (inactive) | 3.46% (inactive)
Cc1ccc(O)c(-c2cc3ccccc3[nH]2)c1 | 616 | -4.8% (inactive) | 20% (inactive) | 98.8 | -37.9% (inactive) | 109 | -0.46 (inactive) | -3.3e-05 (inactive) | 0.00556 (inactive) | -4.2% (inactive) | -87.3% (inactive)
